PubChem BioAssay (Tox21)
Results filed as inconclusive are left out. Where a call stands in place of a potency, no number is given. Activity calls are given as the source filed them. The call rests on the fitted dose curve; in most records, active means well fitted cell-killing curve with a large enough effect in the repeat runs; inconclusive means weak or mixed curves, or effect the other way; inactive means flat fitted curve, though single readings scatter.

test: qHTS assay to identify small molecule agonists of the constitutive androstane receptor (CAR) signaling pathway - cell viability counter screen (AID 1224836); details: HepG2-CYP2B6-hCAR viability, CellTiter-Fluor, 23 h, PK11195 added to every well; series mostly up to 92.4 µM; further: nearly all actives have a fitted effect of over 45% in size
From the text: U.S. Tox21 Program National Center for Advancing Translational Sciences [NCATS] NIH Chemical Genomics Center [NCGC] U.S. Environmental Protection Agency [EPA] National Institutes of Environmental Health Sciences [NIEHS] National Toxicology Program [NTP] U.S. Food and Drug Administration [FDA] Tox21 Assay Overview: The constitutive androstane receptor (CAR) is a nuclear receptor which regulates multiple drug metabolizing enzymes (DMEs) and transporters. Activating CAR will generally increase the transcription and subsequent translation of CYP2B6 and CYP3A4. These two DMEs represent about 50% of the drug metabolizing potential in the body. […] Recently, there have also been studies performed indicating CARs role in energy metabolism and cancer therapy. Therefore, inducing CARs activity could have a potential effect on diabetes and cancer. Identifying environmental toxins and compounds which modulate CAR, through the use of the Tox21 10K compound collection, will be an important step in determining the toxicity and potential therapeutic effects these factors will have on the human body. To differentiate true CAR agonists from cytotoxic substances, the assay is multiplexed with a cell viability assay.
Tox21 Assay Protocol Summary: A double-stable (hCAR and CYP2B6-2.2kb) transfected cell line, derived from human hepatoma (HepG2) cells, was utilized for the duration of the quantitative high-throughput screens. The HepG2-CYP2B6-hCAR cells were dispensed at 2500 cells/4 uL/well in 1536-well white solid bottom plates using a Multidrop Combi. After the assay plates were incubated at 37 C/5% CO2 for 4 hrs, 23 nL of compounds at 15 concentrations (from 5-48 columns) or positive control (from 1 to 4 columns) were transferred to the assay plates using a Pintool station. One uL of PK11195 (final concentration = 0.75 uM) was added, using a Flying Reagent Dispenser, inside each well. After a 23 hr incubation period at 37 C/5% CO2, 1 uL of CellTiter-Fluor reagent was added into each well of the assay plates using a Flying Reagent Dispenser. The fluorescence intensity in the plates was then measured using a ViewLux plate reader.
Potency means the concentration at half of the fitted maximal effect.

SMILES | Potency
CNP(=O)(OC)Oc1ccc(C(C)(C)C)cc1Cl (stereo not given) | inactive
CC(=O)CCC(C)=O | inactive
CCCC(=O)Cl | inactive
O=C(O)c1ccccc1C(=O)Nc1cccc2ccccc12 | inactive
CCC(Cl)CCl (stereo not given) | inactive
C=CCOC(C)=O | inactive
O=S(=O)(O)C(F)(F)C(F)(F)C(F)(F)C(F)(F)F | inactive
Oc1ccc(Cl)c(Cl)c1Cl | inactive
Brc1ccc(Oc2ccccc2)cc1 | inactive
CC(C)(CCl)C(=O)Cl | inactive
COc1ccc(-c2ccccc2)cc1NNC(=O)OC(C)C | inactive
CC1Sc2c(C(=O)O)c(=O)c3cc(F)c(N4CCNCC4)cc3n21 (stereo not given) | inactive
O=C(CBr)Nc1ccc(Cl)cc1C(=O)c1ccccc1F | inactive
CCCC(Cn1cncn1)c1ccc(Cl)cc1Cl (stereo not given) | inactive
Clc1cccc2ccccc12 | inactive
CN1C(=O)NC(=O)C(C)(C2=CCCCC2)C1=O (stereo not given) | inactive
CC(C)(OO)c1ccccc1 | inactive
II | inactive
C=CC(=O)OCC(C)O (stereo not given) | inactive
O=[N+]([O-])c1ccc(F)c([N+](=O)[O-])c1 | 34.7 µM (active)

SMILES | Potency
N#CCc1ccccc1 | inactive
O=C(NCc1cccnc1)Nc1ccc([N+](=O)[O-])cc1 | inactive
CN(N=O)c1ccc([N+](=O)[O-])cc1 | inactive
CCOP(=S)(OCC)Oc1cc(Cl)c(Br)cc1Cl | inactive
COc1c(C(C)(C)C)cc([N+](=O)[O-])c(C)c1[N+](=O)[O-] | inactive
CCC(C)(NC(=O)c1cc(Cl)c(C)c(Cl)c1)C(=O)CCl (stereo not given) | 61.5 µM (active)
COC(N)=O | inactive
COc1nn(C(=O)NS(=O)(=O)c2ccccc2OC(F)(F)F)c(=O)n1C | inactive
O=Cc1ccc(Cl)cc1Cl | inactive
CCCCCC[N+](=O)[O-] | inactive
CC(C)O.CC(C)O.OCCN(CCO)CCO.OCCN(CCO)CCO.[Ti] | inactive
O=Cc1ccc2c(c1)OCO2 | inactive
COc1cc(CC(C)N)cc2c1OCO2 (stereo not given) | inactive
CCCCNP(N)(N)=S | inactive
O=C(N[C@H](c1ccccc1)[C@@H]1CN2CCC1CC2)c1c(Cl)ccc(C(F)(F)F)c1Cl | 98.4 µM (active)
Cc1ccccc1CCl | inactive
C=COC(C)=O | inactive
CCN(C)N=O | inactive
O=C(OC1CCCCC1)c1ccccc1C(=O)OC1CCCCC1 | inactive
COP(=O)(OC)O/C(=C/Cl)c1cc(Cl)c(Cl)cc1Cl | inactive
